Measurements taken from PubChem BioAssay (NCATS).
Results filed as inconclusive are left out. Calls of active or inactive are those of the source. Unless noted, calls come from the whole dose curve.

Experiments:
[1] = qHTS for Inhibitors of the Functional Ribonucleoprotein Complex (vRNP) of Lassa (LASV) Arenavirus: LASV Primary Screen - GLuc reporter signal (AID 1347082; calls by dose curve; tested in HEK293 reporter line; note: nearly all actives have a fitted effect of over 60% in size; for activity change, negative = inhibition: series mostly up to about 57 µM)
[2] = qHTS for Inhibitors of the Functional Ribonucleoprotein Complex (vRNP) of Lassa (LASV) Arenavirus: Viability assay - alamar blue signal for LASV Primary Screen (AID 1347083; calls by dose curve; tested in HEK293 reporter line; note: nearly all actives have a fitted effect of over 80% in size; for activity change, negative = reduced viability: series mostly up to about 57 µM)
[3] = qHTS for Inhibitors of the Functional Ribonucleoprotein Complex (vRNP) of Lymphocytic Choriomeningitis Arenaviruses (LCMV): Viability assay - alamar blue signal for LCMV Primary Screen (AID 1347085; calls by dose curve; tested in HEK293 reporter line; note: nearly all actives have a fitted effect of over 80% in size; for activity change, negative = lower viability: series mostly up to about 57 µM)
[4] = target: Nucleoprotein (Lymphocytic choriomeningitis virus (strain Armstrong)) (UniProt P09992); experiment: qHTS for Inhibitors of the Functional Ribonucleoprotein Complex (vRNP) of Lymphocytic Choriomeningitis Arenaviruses (LCMV): LCMV Primary Screen - GLuc reporter signal (AID 1347086); note: nearly all actives have a fitted effect of over 70% in size; for activity change, negative = inhibition: series mostly up to about 57 µM
Sequence of Nucleoprotein (Lymphocytic choriomeningitis virus (strain Armstrong)) (P09992 whole entry, looked up): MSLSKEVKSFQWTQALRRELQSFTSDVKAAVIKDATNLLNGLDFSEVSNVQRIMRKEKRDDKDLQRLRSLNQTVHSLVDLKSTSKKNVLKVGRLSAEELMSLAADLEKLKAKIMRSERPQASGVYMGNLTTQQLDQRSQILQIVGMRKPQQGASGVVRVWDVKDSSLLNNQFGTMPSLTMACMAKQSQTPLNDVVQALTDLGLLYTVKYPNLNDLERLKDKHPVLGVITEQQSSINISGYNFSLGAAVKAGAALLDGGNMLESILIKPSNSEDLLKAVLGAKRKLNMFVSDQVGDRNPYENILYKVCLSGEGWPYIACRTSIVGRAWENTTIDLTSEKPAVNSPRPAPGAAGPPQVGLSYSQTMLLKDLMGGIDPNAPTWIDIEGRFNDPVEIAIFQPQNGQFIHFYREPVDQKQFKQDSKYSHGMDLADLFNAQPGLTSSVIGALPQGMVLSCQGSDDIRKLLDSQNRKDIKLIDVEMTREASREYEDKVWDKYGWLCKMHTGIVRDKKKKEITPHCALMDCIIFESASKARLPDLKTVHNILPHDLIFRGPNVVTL
% is set by controls: 0 for no effect and ±100 for the full control effect; potency is the fitted concentration of half-maximal effect.

CC1(C)C2=CCCC(C)(C)[C@]23CC[C@H]1C3
inactive: Potency [1] | Potency [2] | Potency [3] | Potency [4]

Cc1nc(C(N)=O)nc2ccccc12
inactive: Potency [1] | Potency [2] | Potency [3] | Potency [4]

C=C1C(=O)OC2C1C(OC(=O)C(C)=CC)CC(=C)C1C(O)C3OC3(C)C21O (stereo not given)
inactive: Potency [1] | Potency [2] | Potency [3] | Potency [4]

O=c1[nH]c(O)c(/C=C2\C=Nc3ccccc32)[nH]1
inactive: Potency [1] | Potency [2] | Potency [3] | Potency [4]

C[C@]12CC[C@H](O)CC1=CCC1C2CC[C@@]2(C)C1C[C@@H](O)[C@@H]2O (stereo not given in full)
inactive: Potency [1] | Potency [2] | Potency [3] | Potency [4]

CC(C)c1cc(C(=O)N2Cc3ccc(CN4CCN(C)CC4)cc3C2)c(O)cc1O
active: Potency [1] 0.968 µM | Potency [2] 0.544 µM | Potency [3] 0.685 µM | Potency [4] 0.485 µM

C=C1[C@@H]2C[C@]3(C(CC2=O)[C@]24C5C[C@H]3[C@H]2N(CC)C[C@]5(C)CC[C@@H]4O)[C@@H]1O (stereo not given in full)
inactive: Potency [1] | Potency [2] | Potency [3] | Potency [4]

C[C@H]([C@@H](N)C(=O)N[C@@H](C(=O)O)[C@@H]1O[C@H](n2ccc(=O)[nH]c2=O)[C@@H](O)[C@H]1O)[C@@H](O)c1ccc(O)cn1
inactive: Potency [1] | Potency [2] | Potency [3] | Potency [4]

C[C@@H]1O[C@@H](OC2C(O)C(OCCc3ccc(O)c(O)c3)OC(CO)C2OC(=O)/C=C/c2ccc(O)c(O)c2)[C@H](O)[C@H](O)[C@H]1O (stereo not given in full)
inactive: Potency [1] | Potency [2] | Potency [3] | Potency [4]

C/C=C(/CC[C@@H](C)[C@H]1CC[C@H]2C3=CC[C@H]4[C@H](C)[C@@H](O)CC[C@]4(C)[C@H]3CC[C@]12C)C(C)C
inactive: Potency [1] | Potency [2] | Potency [3] | Potency [4]

COc1c(-c2ccc(O)cc2)oc2cc(O)cc(O)c2c1=O
inactive: Potency [1] | Potency [2] | Potency [3] | Potency [4]

CCCCC[C@H](O)/C=C/[C@H]1OC(=O)C[C@H](O)[C@@H]1C/C=C\CCCC(=O)O
inactive: activity change, negative = inhibition [1] 4.7% [at 5.82 µM] | activity change, negative = reduced viability [2] 8.43% [at 5.82 µM] | activity change, negative = lower viability [3] 3.55% [at 5.82 µM] | activity change, negative = inhibition [4] 3.12% [at 5.82 µM]

O=C(Nc1ccc(Br)cc1)C(c1ccccc1)c1ccccc1
inactive: Potency [1] | Potency [2] | Potency [3] | Potency [4]

CC/C=C\CC1=C(C)CCC1=O
inactive: Potency [1] | Potency [2] | Potency [3] | Potency [4]

N[C@@H](CSS(=O)(=O)O)C(=O)O
inactive: Potency [1] | Potency [2] | Potency [3] | Potency [4]

O=C1C[C@@H](c2ccc(O)c(O)c2)Oc2c1ccc(O[C@@H]1O[C@H](CO)[C@@H](O)[C@H](O)[C@H]1O)c2O
inactive: Potency [1] | Potency [2] | Potency [3] | Potency [4]

CC(C)c1onc(-c2c(Cl)cccc2Cl)c1COc1ccc(C=Cc2cccc(C(=O)O)c2)c(Cl)c1
inactive: Potency [1] | Potency [2] | Potency [3] | Potency [4]

CC(C)=CCOc1c2ccoc2c(OCC=C(C)C)c2oc(=O)ccc12
inactive: Potency [1] | Potency [2] | Potency [3] | Potency [4]

Nc1nc2c(ncn2[C@@H]2O[C@H](COP(=O)(O)OP(=O)(O)OP(=O)(O)O)[C@@H](O)C2O)c(=O)[nH]1 (stereo not given in full)
inactive: Potency [1] | Potency [2] | Potency [3] | Potency [4]

CC/C=C\CCCCCCCCCCOC(C)=O
inactive: Potency [1] | Potency [2] | Potency [3] | Potency [4]

COc1ccc(CCC(=O)O)cc1
inactive: Potency [1] | Potency [2] | Potency [3] | Potency [4]

COC(=O)c1ccc(OC)cc1
inactive: Potency [1] | Potency [2] | Potency [3] | Potency [4]

CCCC(=O)OC
inactive: Potency [1] | Potency [2] | Potency [3] | Potency [4]

COc1ccc2c(Oc3ccc(NC(=O)c4c(C)n(CC(C)(C)O)n(-c5ccccc5)c4=O)nc3)ccnc2c1
inactive: Potency [1] | Potency [2] | Potency [3] | Potency [4]

C[C@@H](O)[C@H]1O[C@]2(C)CCC[C@H]1O2
inactive: Potency [1] | Potency [2] | Potency [3] | Potency [4]

CCOc1ccc(O)cc1
inactive: Potency [1] | Potency [2] | Potency [3] | Potency [4]

CCCCCCCCCCCCOC(C)=O
inactive: Potency [1] | Potency [2] | Potency [3] | Potency [4]

CC1(C)OC(=O)C=C[C@]2(C)[C@H]3CC[C@@]4(C)[C@H](c5ccoc5)OC(=O)[C@H]5O[C@]54[C@]3(C)C(=O)C[C@@H]12
inactive: Potency [1] | Potency [2] | Potency [3] | Potency [4]

O=C1C=C(O)c2c(O)cc(O)c(O)c2C1=O
inactive: Potency [1] | Potency [2] | Potency [3] | Potency [4]

COc1cc(OC)cc(-c2ccc3ncc4ccc(=O)n(-c5ccc(N6CCNCC6)c(C(F)(F)F)c5)c4c3c2)c1
active: Potency [1] 10.9 µM | Potency [2] 6.85 µM | Potency [3] 1.93 µM | Potency [4] 3.06 µM

COc1cc2c(c3oc(-c4ccccc4)cc(=O)c13)C=CC(C)(C)O2
inactive: Potency [1] | Potency [2] | Potency [3] | Potency [4]

C/C=C(/C)C(=O)O[C@@H]([C@H](O)c1cc2ccc(=O)oc2cc1OC)C(C)(C)O[C@@H]1O[C@H](CO)[C@@H](O)[C@H](O)[C@H]1O
inactive: Potency [1] | Potency [2] | Potency [3] | Potency [4]

CCCCC[C@H](O)/C=C/C=C\C/C=C\C=C\[C@@H](O)CCCC(=O)O
inactive: activity change, negative = inhibition [1] 2.34% [at 0.757 µM] | activity change, negative = reduced viability [2] 18.4% [at 0.757 µM] | activity change, negative = lower viability [3] 2.14% [at 0.757 µM] | activity change, negative = inhibition [4] 18.8% [at 0.757 µM]

C=C[C@]1(C)Cc2occ(C)c2C[C@H]1C(=C)C(=O)O
inactive: Potency [1] | Potency [2] | Potency [3] | Potency [4]

COc1cc2cc(Oc3ccc4ccc(=O)oc4c3)c(=O)oc2cc1O[C@@H]1O[C@H](CO)[C@@H](O)[C@H](O)[C@H]1O
inactive: Potency [1] | Potency [2] | Potency [3] | Potency [4]

CCC(=O)OCC(=O)[C@@]1(OC(=O)CC)[C@@H](C)C[C@@H]2[C@H]3CCC4=CC(=O)C=C[C@]4(C)[C@@]3(F)[C@@H](O)C[C@@]21C
inactive: Potency [1] | Potency [2] | Potency [3] | Potency [4]

COc1cccc2c(=O)c3ccoc3n(C)c12
inactive: Potency [1] | Potency [2] | Potency [3] | Potency [4]

CNCCO
inactive: Potency [1] | Potency [2] | Potency [3] | Potency [4]

C/C=C(/C)C(=O)O[C@@H]1[C@H](OC(=O)C=C(C)C)c2c(ccc3ccc(=O)oc23)OC1(C)C
inactive: Potency [1] | Potency [2] | Potency [3] | Potency [4]

COC(=O)C(O)C(O)(CCC(C)C)C(=O)OC1C(OC)=CC23CCCN2CCc2cc4c(cc2C13)OCO4 (stereo not given)
inactive: Potency [1] | Potency [2] | Potency [3] | Potency [4]

C=CCc1ccc(O)c(-c2cc(CC=C)ccc2O)c1
inactive: Potency [1] | Potency [2] | Potency [3] | Potency [4]

COc1ccc(C2OCC3(O)C(c4ccc(OC)c(OC)c4)OCC23)cc1OC (stereo not given)
inactive: Potency [1] | Potency [2] | Potency [3] | Potency [4]

C=C1[C@@H](OC(C)=O)CC[C@]2(C)[C@@H]1C[C@@H]1C[C@H](OC(C)=O)C(C)=C([C@@H](OC(C)=O)[C@@H]2OC(C)=O)C1(C)C
inactive: Potency [1] | Potency [2] | Potency [3] | Potency [4]

CC(=O)CCC1=C(C)CCCC1(C)C
inactive: Potency [1] | Potency [2] | Potency [3] | Potency [4]

CC12CCC(=O)C=C1C(F)CC1C2C(O)CC2(C)C1CCC2(O)C(=O)CO (stereo not given)
inactive: Potency [1] | Potency [2] | Potency [3] | Potency [4]

CCCCCCOC(=O)c1ccccc1
inactive: Potency [1] | Potency [2] | Potency [3] | Potency [4]

COC(=O)c1cc(OC)cc(O)c1C(=O)c1c(O)cc(C)cc1O
inactive: Potency [1] | Potency [2] | Potency [3] | Potency [4]

COc1cc(C2OCC3C(c4ccc(OC5OC(CO)C(O)C(O)C5O)c(OC)c4)OCC23)ccc1O (stereo not given)
inactive: Potency [1] | Potency [2] | Potency [3] | Potency [4]

CC[C@H](C)/C=C(C)/C=C/C1=CC2=CC(=O)[C@]3(C)OC(=O)[C@@H](C(C)=O)[C@@H]3C2=CO1
inactive: Potency [1] | Potency [2] | Potency [3] | Potency [4]

COc1ccc(C[C@@H](C)[C@@H](C)Cc2ccc(OC)c(OC)c2)cc1OC
active: Potency [1] 21.7 µM | Potency [2] 6.11 µM | Potency [3] 12.2 µM | Potency [4] 24.3 µM

CC1CCC(=O)O1 (stereo not given)
inactive: Potency [1] | Potency [2] | Potency [3] | Potency [4]

C[C@H]1OC(=O)CC[C@@H]2[C@]1(C)CCC1[C@@]2(C)CC[C@@]2(C)C3CC(C)(C)CC[C@]3(CO)CC[C@]12C (stereo not given in full)
inactive: Potency [1] | Potency [2] | Potency [3] | Potency [4]

C/C=C\C/C=C/CCCCCCCCOC(C)=O
inactive: Potency [1] | Potency [2] | Potency [3] | Potency [4]

COc1cc2c3c(c1OC)C1(C=CC(=O)C=C1)CC3N(C(C)=O)CC2 (stereo not given)
inactive: Potency [1] | Potency [2] | Potency [3] | Potency [4]

CCC(CC)C(=O)O
inactive: Potency [1] | Potency [2] | Potency [3] | Potency [4]

O=C1/C(=C/c2ccsc2)CC/C1=C\c1cccs1
inactive: Potency [1] | Potency [2] | Potency [3] | Potency [4]

COc1ccc(C(=O)OC2CC3CC[C@H](C2)N3C(C)=O)cc1OC (stereo not given in full)
inactive: Potency [1] | Potency [2] | Potency [3] | Potency [4]

CCCC1CCC(=O)O1 (stereo not given)
inactive: Potency [1] | Potency [2] | Potency [3] | Potency [4]

CC(=O)OCC(=O)[C@@]1(O)CC[C@H]2[C@@H]3CCC4=CC(=O)C=C[C@]4(C)[C@@H]3[C@@H](O)C[C@@]21C
inactive: Potency [1] | Potency [2] | Potency [3] | Potency [4]

COc1ccc(-c2coc3cc(O[C@@H]4O[C@H](CO)[C@@H](O)[C@H](O)[C@H]4O)c(OC)cc3c2=O)cc1
inactive: Potency [1] | Potency [2] | Potency [3] | Potency [4]
